Data on 94 molecules can be found in ChEMBL document CHEMBL3988442, “University of Dundee, Small-Polar-MMV Screening Library” (2021).

Screen size: about 48,000 compounds; about 13,000 (27%) showed an effect of 50% or more. The list shows a part of the results.

The subject of this assay is Wolbachia pipientis. Briefly: Anti-Wolbachia Cell-Based Screen. Type of assay: functional. On the set-up: scale not given: in the data most compounds retested in dose-response had high values. The following applies: 5 µM.
As to `O=C(O)C(F)(F)F.O=C(O)c1c(NC2CCC2)ncc2c1CCN(C1CCOC1)C2` (centres undefined), the “Percent Effect” value is listed as -12.61%.

In the case of `CCOC(=O)N1CC(=O)N(CCc2ccccc2)CC(O)C1` (centres undefined), the “Percent Effect” value was 123.2%.

As for `CCOCC1CN(C(=O)C2CCOCC2)Cc2cnn(C)c21` (centres undefined), the “Percent Effect” value is 76.58%.

As for `NC(=O)CN(C(=O)Cc1cccc(C(F)(F)F)c1)C1CCCC1`, the “Percent Effect” value was determined as 0.7845%.

For `CN(C)c1cc2c(nn1)CCN(C(=O)C1Cc3ccccc3S1)C2` (centres undefined), the “Percent Effect” value is recorded as -0.2262%.

In the case of `CS(=O)(=O)c1ccc(OCCNCc2ccc(F)cc2F)cc1`, the “Percent Effect” value was -10.65%.

`CCc1cnc(CN2CCC(N(C)Cc3noc(C)n3)C2)o1` (centres undefined): the “Percent Effect” value is on record as 97.22%.

With `NS(=O)(=O)CCNC(=O)CCc1cc(Br)cs1`, the “Percent Effect” value is on record as 1.171%.

Regarding `CN(C)C(=O)C1CN(Cc2ccccc2)CCN(S(C)(=O)=O)C1` (centres undefined), the “Percent Effect” value is on record as 1.114%.

`CC(C)(C)OC(=O)NC1(c2noc(-c3ccco3)n2)CCC1`: the “Percent Effect” value was -13.08%.

On to `CC(C)NC(=O)N1CC[C@@H]2CN(Cc3cccc(Cl)c3)S(=O)(=O)[C@@H]2CC1`, for which the “Percent Effect” value was found to be -12.85%.

For `CCCn1ncc(C(=O)N2CCC(N3CCCCC3)CC2)c1C`, the “Percent Effect” value came to -9.333%.

Take `CCCc1nc(N(C)CCN2CCCCCC2)c2cnn(C)c2n1`: the “Percent Effect” value is recorded as 11.67%.

With `COc1ccc(OC)c(C(C)NC(=O)Nc2nnc(C)s2)c1` (centres undefined), the “Percent Effect” value is -19.71%.

With `CCc1cc(CNC(=O)c2cc(NC(=O)C(C)C)ccc2Cl)[nH]n1`, the “Percent Effect” value is -9.115%.

As to `CCn1ccnc1CNCC1CCN(CC(O)c2ccccc2)CC1` (centres undefined), the “Percent Effect” value is reported as -5.873%.

As to `c1ccc(Cc2nc(CNC3CCC4(CCNCC4)CC3)no2)cc1`, the “Percent Effect” value worked out at 94.06%.

Take `CNC(=O)c1cccc(NC(=O)NC(C)c2cc(C)oc2C)c1C` (centres undefined): the “Percent Effect” value is -16.36%.

`CC[C@@H]1N(CC2CCOCC2)CCC[C@]12CCC(=O)N2.O=C(O)C(F)(F)F`: the “Percent Effect” value was -7.738%.

Take `C[C@@H]1CN(C(=O)Cn2ccc3ncccc3c2=O)C[C@H](C)O1`: the “Percent Effect” value is listed as -28.32%.

For `Cc1cc2nc(C(C)C)cc(NCCc3ccncc3)n2n1`, the “Percent Effect” value is recorded as 142%.

In the case of `Cc1nn(C)c2nc(N3CCN(Cc4nccn4C)CC3)sc12`, the “Percent Effect” value is 103.8%.

With `CN1CCC(N2CC[C@@H]3[C@@H](CCC(=O)N3CCC3=CCCCC3)C2)CC1`, the “Percent Effect” value is recorded as -18.13%.

As for `CCOc1cc(=O)n2c(c1C(=O)OCc1ccc(OC)cc1)CCCC2`, the “Percent Effect” value is 91.51%.

With `COc1cccc(/C=C/CCN2CCCN(C(C)=O)CC2)c1`, the “Percent Effect” value was 3.012%.

For the molecule `COC(=O)CNC(=O)CCCn1cnc2ccccc2c1=O`, the “Percent Effect” value was 126.5%.

In the case of `Cc1ccsc1C(=O)N1CC(C(=O)NC(C)C)C2(CCOCC2)C1` (centres undefined), the “Percent Effect” value is reported as 2.071%.

On to `O=C(CSCC1CC1)N1CCC2(CCCN(C3CCOCC3)C2=O)C1` (centres undefined), for which the “Percent Effect” value is 90.41%.

Regarding `COCCN1CCN(C(=O)c2ccc(COC)o2)[C@H]2CS(=O)(=O)C[C@H]21`, the “Percent Effect” value came to 7.213%.

With `CCOc1ccc(CNC(=O)N2CCCC(CO)C2)cc1F` (centres undefined), the “Percent Effect” value was 1.945%.

For the molecule `Cc1nnc(NC(=O)N2CCN(Cc3ccc(F)cc3)C(=O)C2)s1`, the “Percent Effect” value is -5.387%.

Take `CN(C)Cc1nn(C)c2c1CCN(C(=O)c1cccnc1)C2`: the “Percent Effect” value is reported as 84.36%.

In the case of `O=C(Nc1cccc2c1CCCC2)c1cccnc1N1CCCNCC1`, the “Percent Effect” value worked out at 136.8%.

Consider `CNC(=O)C1CCCCN1C(=O)CCn1cnc2sccc2c1=O` (centres undefined), for which the “Percent Effect” value is listed as 2.602%.

For `Cc1ccc(CN(CCCn2ccnc2)Cc2c[nH]cn2)s1.O=C(O)CC(O)(CC(=O)O)C(=O)O`, the “Percent Effect” value was found to be -8.779%.

As to `Cc1ccc(NC2CCN(C(=O)COc3cccnc3)CC2)nn1`, the “Percent Effect” value is listed as 0.9961%.

With `CCCOCC(=O)N1CCc2nc(NC)nc(C(=O)N3CCCC3)c2C1`, the “Percent Effect” value worked out at 106.3%.

On to `CC(=O)N1CCCN(CCCc2ccccc2)CC1`, for which the “Percent Effect” value is -14.81%.

Take `c1cncc(CN2CCn3cc(CN4CCCCC4)nc3C2)c1`: the “Percent Effect” value is 99.27%.

On to `O=C(NCc1ccco1)[C@H]1C[C@H]2OCC[C@H]2N(C(=O)c2ccco2)C1`, for which the “Percent Effect” value was -11.04%.

`NC(=O)CN(C(=O)c1cccc(C(F)(F)F)c1)C1CCCC1`: the “Percent Effect” value is -15.86%.

As to `CCCc1cc(C(=O)N2C[C@H]3CC=C(C)C[C@H]3C2)ccn1`, the “Percent Effect” value is given as -1.263%.

Consider `CCOCC(=O)N1CC[C@H]2OCC[C@@H](c3nnc(C)o3)[C@H]2C1`, for which the “Percent Effect” value is 13.01%.

With `Cc1nn(C)c(C)c1C1CCCN1Cc1nc2ccccc2o1` (centres undefined), the “Percent Effect” value stood at 33.14%.

On to `CCn1c2c(ccc1=O)CC(NCc1cnn(C)c1)CC2` (centres undefined), for which the “Percent Effect” value was determined as 111.7%.

Regarding `CNC(=O)C1CCC2(CCN(c3ncc(C)cn3)CC2)CO1` (centres undefined), the “Percent Effect” value is given as -6.735%.

Regarding `COCC1N(C(=O)N2CCOCC2)[C@H]2CC[C@]1(O)CC2` (some centres undefined), the “Percent Effect” value was found to be 110.4%.

Turning to `Cc1cc(C)n(C2CCCN(C(=O)c3cccc4[nH]ncc34)C2)n1` (centres undefined), the “Percent Effect” value was 4.56%.

As for `NC(=O)C(Cc1ccccc1)NS(=O)(=O)Cc1ccccc1F` (centres undefined), the “Percent Effect” value was -4.164%.

For the molecule `CCn1ncc2c1C(COC)CN(Cc1ccc(OC)cc1)C2` (centres undefined), the “Percent Effect” value is listed as 12.18%.

Consider `CC(NC(=O)c1cccc[n+]1[O-])C1CC1` (centres undefined), for which the “Percent Effect” value is -12.99%.

For `COC(=O)C(c1cc(F)ccc1F)N(C)C(=O)c1csnn1` (centres undefined), the “Percent Effect” value is given as 3.05%.

In the case of `Cc1ccc(N2CC[C@H]3OCC[C@@]3(C(=O)NCC3CC3)C2)nn1`, the “Percent Effect” value is recorded as 112.3%.

For `Cc1noc(C)c1CCCNC(=O)Nc1cccc([S+](C)[O-])c1` (centres undefined), the “Percent Effect” value is recorded as -8.91%.

For the molecule `O=C(c1ccc[nH]1)N1CCCC2(CCN(c3ccsc3)C2=O)C1` (centres undefined), the “Percent Effect” value is reported as -3.1%.

In the case of `CCCc1nccn1-c1ccc(C(O)CN2CCOCC2)cc1` (centres undefined), the “Percent Effect” value was -2.856%.

For `CC1CCN(C(=O)[C@H]2C[C@@H]3CCN(CC4CCOCC4)C[C@@H]3O2)CC1.O=C(O)C(F)(F)F`, the “Percent Effect” value is -3.152%.

`COCCc1noc(C2CCN(S(=O)(=O)c3cccs3)CC2)n1`: the “Percent Effect” value worked out at -5.417%.

In the case of `c1cc(-c2noc(C3CCC3)n2)cc(N2CCCCC2)n1`, the “Percent Effect” value is -13.71%.

Turning to `CC(C)(C)n1cc(C(=O)N2CCN(Cc3ccsc3)CC2)cn1`, the “Percent Effect” value was 2.604%.

For the molecule `COc1ccccc1CN(Cc1cccs1)S(=O)(=O)N(C)C(C)C`, the “Percent Effect” value is -8.287%.

Consider `Cc1nc(Cn2c3c(ccc2=O)CC(N)CC3)cs1` (centres undefined), for which the “Percent Effect” value was determined as 90.15%.

In the case of `Cc1ccc(-c2cn[nH]c2C2CCCN(c3ccnc(C)n3)C2)cc1` (centres undefined), the “Percent Effect” value is reported as -2.431%.

With `NC(=O)C(NC1CCN(CC2CCCCC2)CC1)c1ccc(F)cc1` (centres undefined), the “Percent Effect” value is 3.018%.

As for `Br.Cc1ccccc1OC1CCN(CC(=O)Nc2ccn(C)n2)CC1`, the “Percent Effect” value is 95.2%.

Consider `CC(C)CC(=O)N1CC(=O)c2sc(Nc3ccc(C#N)cc3)nc2C1`, for which the “Percent Effect” value turned out to be 99.17%.

As for `CCCN1CCCC2(CCN(Cc3cncn3C3CCCCC3)C2)C1=O` (centres undefined), the “Percent Effect” value was -18.59%.

Regarding `CCOc1cccc(CNC(=O)NCC(O)c2cccc(F)c2)c1` (centres undefined), the “Percent Effect” value is 5.413%.

In the case of `O=C(O)CCc1cn(C2CCN(c3ncccc3Cl)CC2)nn1`, the “Percent Effect” value was -1.723%.

Consider `CN(C)C(=O)c1cccc(CNc2ccc(C#N)cn2)c1`, for which the “Percent Effect” value is 29.09%.

Take `CC1(C)CN=C(N2CCN(CC3CCCCO3)CC2)S1` (centres undefined): the “Percent Effect” value was found to be 87.51%.

As to `COC(=O)c1cc2n(n1)CCN(C(=O)c1csc(CN(C)C)n1)C2`, the “Percent Effect” value is on record as 85.52%.

With `C1CC(CN2CC[C@@H]3O[C@@H](c4nnc(C5CC5)o4)C[C@H]3C2)CCO1`, the “Percent Effect” value was determined as 104.3%.

On to `CC(=O)N1CCC2(CC1)c1ncc(-c3ccccc3)n1CCN2C(C)=O`, for which the “Percent Effect” value stood at 23.35%.

In the case of `CNc1ncc(CN(C)c2nc(C3CCCC3)nc3c2cnn3C)cn1`, the “Percent Effect” value came to 113.7%.

On to `CCC(C)(CC(=O)O)NC(=O)Cc1ccccc1F` (centres undefined), for which the “Percent Effect” value is -2.363%.

In the case of `O=C(Cc1ccccc1)N1CCC(c2nnc(-c3ccccn3)o2)CC1`, the “Percent Effect” value is given as 100.4%.

For the molecule `CC[C@H]1N(CC2CCOCC2)CCC[C@]12CCC(=O)N2.O=C(O)C(F)(F)F`, the “Percent Effect” value is -18.34%.

As for `O=C(NCc1ccccc1)N1C[C@H]2C[C@H](C(=O)N3CCCC3)[C@@H](C1)O2`, the “Percent Effect” value is reported as 8.283%.

For `COC(=O)[C@H]1CCCCN1C(=O)c1cccc(-n2cccn2)c1`, the “Percent Effect” value is recorded as -1.168%.

Consider `Cc1ccc(-c2ccnc(N(C)CC3CCCO3)n2)c(C)n1` (centres undefined), for which the “Percent Effect” value is recorded as 111.2%.

`COc1ccc(CN2CCc3ncnc(OC(C)C)c3CC2)cc1.O=C(O)C(F)(F)F`: the “Percent Effect” value is -22.8%.

In the case of `COc1cccc(C(O)CN2CCN(C(=O)CCC(C)C)CC2)c1` (centres undefined), the “Percent Effect” value was determined as -9.64%.

With `CC(C)CN1CCCn2nc(CNC(=O)CCCc3cn[nH]c3)cc2C1`, the “Percent Effect” value is listed as -2.664%.

Consider `Cn1cc(C(=O)N2CCCC(c3cc(O)n(C)n3)C2)cn1` (centres undefined), for which the “Percent Effect” value is listed as 108%.

For the molecule `O=C(O)C(=O)O.c1cnc(-c2noc(C3CN(Cc4ccsc4)C3)n2)cn1`, the “Percent Effect” value was 20.73%.

As to `CN(C)c1nc2c(c(N3CCC(O)CC3)n1)CN(CC(C)(C)C)CC2`, the “Percent Effect” value is 3.405%.

In the case of `O=C(C1CCOC1)N1C[C@H]2CN(c3ccccc3)C(=O)[C@H]2C1` (some centres undefined), the “Percent Effect” value is recorded as 2.352%.

Regarding `CC(Cn1cccn1)NCc1csc(-c2ccccc2F)n1` (centres undefined), the “Percent Effect” value was 0.9927%.

Consider `COc1ccc(CN[C@@H]2CO[C@H](CNC(=O)N3CCOCC3)[C@H]2O)cc1`, for which the “Percent Effect” value stood at 3.527%.

As for `COc1ccc([C@@H]2CN(C(=O)CCc3cc(Cl)no3)C[C@H]2N(C)C)cc1`, the “Percent Effect” value stood at -5.122%.

Turning to `COc1cccc(CNC(=O)CC2CSc3nc(C)c(C)c(=O)n32)c1` (centres undefined), the “Percent Effect” value is given as 131.7%.

Turning to `CS(=O)(=O)N1CCCC12CCCN(C(=O)c1ccc3c(c1)OCO3)C2` (centres undefined), the “Percent Effect” value is listed as -9.352%.

As to `Cc1ccc(NC2CCN(C(=O)CCc3ccsc3)CC2)nn1`, the “Percent Effect” value was 107.5%.
